Assay results: the supplement of paper PMC3545927
The other results are listed elsewhere or left out. The true hit rate is not given.

Target: furin, P09958
Assay: furin cleavage Z-score vs untreated control; higher = more cleavage, active = 3.5 or more, inactive = 1 or less, 8 variable residues between constant flanks
How it was run: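 To give the cleavage Z-score, log read counts were set against furin-free reactions, lowess-adjusted and scaled by median absolute deviation. These counts came from PCR adapter-tagged, sequenced DNA released when purified furin cut 8-mer peptides fused to a cDNA oligonucleotide and held on magnetic beads by their N-terminus. Digests were 0.01 ml, 1:10 enzyme:substrate, in 50 mM HEPES pH 7.5 with CaCl2 and NaCl, for 7.5, 15 or 30 min.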

furin, P09958, sequence (P09958 whole entry): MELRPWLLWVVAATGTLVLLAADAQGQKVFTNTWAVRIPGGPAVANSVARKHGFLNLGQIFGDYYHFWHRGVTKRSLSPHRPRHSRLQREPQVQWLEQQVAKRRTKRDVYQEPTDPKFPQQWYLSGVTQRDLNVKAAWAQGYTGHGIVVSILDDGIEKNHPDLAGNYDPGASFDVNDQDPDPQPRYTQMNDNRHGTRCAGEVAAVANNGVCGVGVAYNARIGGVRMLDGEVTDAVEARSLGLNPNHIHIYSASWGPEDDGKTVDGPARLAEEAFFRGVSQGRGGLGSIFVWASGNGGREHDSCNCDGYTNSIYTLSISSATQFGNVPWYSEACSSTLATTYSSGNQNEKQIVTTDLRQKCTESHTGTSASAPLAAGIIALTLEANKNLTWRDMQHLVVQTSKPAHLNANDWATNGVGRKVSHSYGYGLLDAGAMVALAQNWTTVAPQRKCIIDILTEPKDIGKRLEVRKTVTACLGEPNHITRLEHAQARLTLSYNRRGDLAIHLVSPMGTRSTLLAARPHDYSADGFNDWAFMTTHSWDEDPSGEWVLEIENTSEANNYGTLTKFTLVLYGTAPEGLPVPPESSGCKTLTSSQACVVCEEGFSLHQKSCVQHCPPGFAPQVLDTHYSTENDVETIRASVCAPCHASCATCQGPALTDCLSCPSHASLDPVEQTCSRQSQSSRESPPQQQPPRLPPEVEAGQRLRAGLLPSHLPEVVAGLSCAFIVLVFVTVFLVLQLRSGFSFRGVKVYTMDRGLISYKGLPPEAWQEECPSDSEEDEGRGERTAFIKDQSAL

Sequence	furin cleavage Z-score (7.5 min)	furin cleavage Z-score (15 min)	furin cleavage Z-score (30 min)
CAEVVTSTHVAGNASASA [HC2235]	-0.582 (inactive)	0.167 (inactive)	-1.55 (inactive)
CAVCGDDLVVAGNASASA [HC1528]	-2.27 (inactive)	-1.44 (inactive)	-0.381 (inactive)
CADLVVICESAGNASASA [HC1530]	0.357 (inactive)	-1.48 (inactive)	1.02
CAPPGSVTVPAGNASASA [HC836]	0.584 (inactive)	0.308 (inactive)	-0.638 (inactive)
CAKVVTSTWVAGNASASA [HC2154]	-1.02 (inactive)	1.09	-1.67 (inactive)
CATTPCIGSWAGNASASA [HC65]	0.499 (inactive)	3.77 (active)	2
CATTPCWGSWAGNASASA [HC67]	0.261 (inactive)	1.14	1.23
CATTPCMGSWAGNASASA [HC68]	1.12	0.786 (inactive)	-0.593 (inactive)
CAAMGRGKRQAGNASASA [FS-1184]	9.02 (active)	8.89 (active)	8.8 (active)
CAEKTRHARQAGNASASA [FS-1520]	8.09 (active)	8.28 (active)	7.03 (active)
CAEKRRSADIAGNASASA [FS-2630]	-0.771 (inactive)	-1.51 (inactive)	-0.666 (inactive)
CASDSRHSRQAGNASASA [FS-1612]	0.00727 (inactive)	0.0993 (inactive)	0.17 (inactive)
CAALDRTKRQAGNASASA [FS-579]	11.8 (active)	12.8 (active)	11 (active)
CAAGVAGALVAGNASASA [HC1089]	-0.652 (inactive)	-0.752 (inactive)	0.946 (inactive)
CAGPGEGAVQAGNASASA [HC1114]	-0.225 (inactive)	-1.41 (inactive)	-1.21 (inactive)
CAGKSRNKRQAGNASASA [FS-243]	10.4 (active)	10.6 (active)	10.1 (active)
